Laboratory results taken from PubChem BioAssay (NCI).
This is part of a sample that, as a whole, favours compounds with a hit. Of some 83,000 tested, about 20% had one in any assay.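 Single-dose data. Exposure time 48 hours. Values below 10 considered active.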 Values without a mark were called inactive. Activity calls are given as the source filed them.

Columns and labels:
Assay in all cases: NCI-60 one-dose screen, 48 h (100 = growth as untreated, 0 = no growth, -100 = all killed)
Details in all cases: 10 µM unless noted
HCT-15 colon = system: HCT-15 colon
HT29 colon = system: HT29 colon
SNB-75 CNS = system: SNB-75 CNS
SNB-19 CNS = system: SNB-19 CNS
U251 CNS = system: U251 CNS
PC-3 prostate = system: PC-3 prostate
SK-MEL-5 melanoma = system: SK-MEL-5 melanoma
UACC-62 melanoma = system: UACC-62 melanoma
LOX IMVI melanoma = system: LOX IMVI melanoma
SK-MEL-28 melanoma = system: SK-MEL-28 melanoma

Structure (SMILES)	growth (HCT-15 colon) [%]	growth (HT29 colon) [%]	growth (SNB-75 CNS) [%]	growth (SNB-19 CNS) [%]	growth (U251 CNS) [%]	growth (PC-3 prostate)	growth (SK-MEL-5 melanoma) [%]	growth (UACC-62 melanoma) [%]	growth (LOX IMVI melanoma) [%]	growth (SK-MEL-28 melanoma) [%]
Cn1ccc(Cc2cnc(N)s2)n1	104	97.5	93.3	98.9	97.5	98.8%	101	100	103	106
C=C(C)[C@@H]1CC[C@@]2(C(=O)O)CC[C@]3(C)C(CCC4[C@@]5(C)CCC(OS(=O)(=O)c6ccccc6)C(C)(C)C5CC[C@]43C)C12 (stereo not given in full)	39.7	58.4	86.1	83.6	41.5	44.4%	35.6	47.5	53.8	86
COc1cccc(-c2nc3sccn3c2-c2ccnc(NCCNS(=O)(=O)c3c(Cl)cccc3Cl)c2)c1	47.3	47.3	42.8	77	70.1	41.2%	26	28.6	58.6	90.4
C=CCN1C(=O)[C@]2(SC1=S)[C@H](c1cccc(Cl)c1)CN(C)[C@]21C(=O)NC2C=CC(Cl)=C[C@H]21 (stereo not given in full)	27	27.9	44.4	59.9	67.8	7.5% (active)	42	36.1	13.3	64.1
Cc1nc2ccc(C(=O)NCc3cc(C(=O)O)c(C)o3)cc2nc1C	105	95.6	79.4	101	96.8	90%	105	94.8	94.3	103
Cn1cc(Nc2nccc(-c3ccc(N4CCCC4)c(C#N)c3)n2)cn1	21.3	20.3	24.5	62.3	35.8	43%	38.8	28.8	32.6	64
O=C1Nc2ccc(Cl)cc2/C1=N/N=C/c1c[nH]c2ccccc12	66.9	86.9	58.1	86.3	70.9	93.8%	87.7	43.1	74	102
CC1(C)C(=O)/C(=C\c2cccnc2)C[C@]2(C)[C@H]3CC=C4[C@@H]5C[C@@](C)(C(=O)O)CC[C@]5(C)CC[C@@]4(C)[C@]3(C)CC[C@@H]12	87.5	91.5	82	96.8	89	75.3%	109	97.7	99.5	109
Nc1ccc(-c2cc3c(Nc4ccc(OCc5cccc(F)c5)c(Cl)c4)ncnc3s2)cc1	32.9	84.5	87.2	77.3	57	29.6%	57.7	55.7	24.5	39.3
